Source: PubChem (several laboratories)
Wnt act = activates Wnt/beta-catenin signaling in a reporter cell assay. activation, % at 9.35 µM. actives 1.2% (n = 300,000). AID 743398. activator, plate reader; in the data active = activation above about 30%, passing the limit was not always enough; inconclusive = no clear call, values can overlap the other calls;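 also: 0% = neutral control wells and 100% = positive control wells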
FGF22 binding = binders of recombinant human FGF22 by thermal shift | SYPRO orange fluorescence; percent of sucrose octasulfate shift, DMSO zero | activity (Tm shift, normalised), % at 9.99 µM | actives 1.5% (n = 340,000) | AID 651658;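 active = mean Tm shift, scaled 0 neutral to 100 positive control, at about 1.3% or above, every replicate too, limit read from the data; inconclusive = no clear call, values can overlap the other calls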
Target sequence (Q9HCT0 whole entry, looked up): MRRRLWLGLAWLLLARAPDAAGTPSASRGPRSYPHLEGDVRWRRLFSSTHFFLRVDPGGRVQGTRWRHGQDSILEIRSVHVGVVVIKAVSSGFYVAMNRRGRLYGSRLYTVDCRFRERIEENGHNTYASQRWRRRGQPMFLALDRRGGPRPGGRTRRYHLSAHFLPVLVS
esBAF inh = blocks esBAF chromatin remodeling in mouse ES cells; reporter increase, % at 12.5 µM; actives 2% (n = 350,000); Bmi1-luciferase knock-in reporter, 24 h; 100% = twice the neutral-well signal; in the data active = activation above about 40%; inconclusive = no clear call, values can overlap the other calls;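 also: 0% = median of the plate's neutral control wells and 100% = double that signal; a rise in the Bmi1 reporter signal indicates esBAF inhibition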
SMARCA2 act = SMARCA2 function activation, primary screen. MG213 cells, MMTV-luciferase reporter, dexamethasone, overnight. activation, % at 9.1 µM. actives 1% (n = 370,000). AID 652017; in the data active = activation above about 7.8%;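 also: 0% = vehicle wells and 100% = reference activator wells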
MLL AF4-AF9 inh = inhibitors of human MLL-AF4/AF9 interaction; actives 0.47% (n = 350,000); P42568; inhibition, % at 10 µM; AlphaScreen, biotin-AF4 peptide binding to FLAG-AF9;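 active = every replicate reaching a set inhibition limit, whatever the replicate mean, cut at about 25% in these data; inconclusive = mean inhibition reaches that limit but some replicates miss it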;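 also: 0% = plate neutral control median and 100% = total signal loss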
MITF act = increases MITF-driven TRPM1 promoter luciferase signal; actives 0.75% (n = 300,000); activation, % at 12.5 µM; SK-MEL-5 TRPM1-promoter luciferase, 24 h; % of positive control, neutral wells = 0;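 active = mean activation of at least 80% with every replicate also reaching 80%; inconclusive = mean reaches 80% but some replicate falls short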;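 also: 0% = neutral control wells and 100% = parthenolide positive control wells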
SMARCA2 act conf = confirmation of SMARCA2 (BRM) function activators. shares compounds with SMARCA2 act. MG213 cells, MMTV-luciferase with dexamethasone, luminescence, overnight; MG213 cells expressing E1A, Rb sequestered; DMSO wells 0%, reference activator 100%. activation, % at 9.1 µM. actives 30% (n = 3,500). AID 652260;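 active = activation above its plate's cutoff, the mean activation of tested wells plus 3 SD, cut at about 7.9% in these data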
GAL4-VP16 Luc = counter-screen for SMARCA2 activators: GAL4-VP16 luciferase reporter activation; activation, % at 9.1 µM; shares compounds with SMARCA2 act; HEK293 GAL4-VP16 pG5luc reporter, luciferase luminescence; scaled: DMSO wells 0%, SAHA wells 100%; actives 41% (n = 3,500);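 active = activation above the solvent-only control well mean plus 3 SD, averaged across control plates, cut at about 5.2% in these data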
Active calls of the source: *; ? = inconclusive; . = no result shown. Shown are actives, neighbours in structure and some others; about 4.3% of the full set was active somewhere.

SMILES | Wnt act | FGF22 binding | esBAF inh | SMARCA2 act | MLL AF4-AF9 inh | MITF act | SMARCA2 act conf | GAL4-VP16 Luc
Cc1ccc(NC(=O)c2sc3nc(C)cc(C)c3c2N)cc1 | 36* | 0 | 4 | 9.9* | -2 | 83* | 7 | 15*
CCCCNC(=O)C[C@@H]1C(=O)N(CCc2ccc(Cl)cc2)C2=CCCCC[C@]21C(=O)OC | . | . | . | -1 | . | . | . | .
O=C(c1cc(-c2ccc(Br)cc2)on1)N1CCCCCC1 | ? | 0 | 8 | 9.4* | -3 | 69 | 4 | 5.7*
CCCCCCCCCc1conc1C(=O)/C=C/c1oc2c(c1C)CCC(C)C2 (stereo not drawn) | -3 | 0 | . | 9.0* | -1 | . | -7 | 0
C[C@@H]1CN([C@@H](C)CO)C(=O)c2cccc(NC(=O)C3CCCCC3)c2O[C@H]1CN(C)Cc1ccc(Cl)c(Cl)c1 | . | 0 | 0 | . | -3 | . | . | .
Cc1ccccc1C1c2[nH]c3ccccc3c2CCN1C(=O)c1ccc(=O)n(C)n1 (stereo not drawn) | 0 | 0 | . | 9.6* | 4 | 3 | 2 | 1
OCC1(CCOc2ccccc2)CCN(Cc2ccccc2OC(F)F)CC1 | -4 | 0 | 0 | 2 | -24 | 10 | . | .
Cc1c(-c2ccccc2)nc2ccccc2c1C(=O)NCc1cccs1 | 4 | . | . | 8.1* | . | -7 | -2 | 1
COc1ccc(NC(=O)Nc2ccc3c(c2)C(=O)N([C@@H](C)CO)C[C@H](C)[C@@H](CN(C)S(=O)(=O)c2c(C)noc2C)OCCCC[C@H](C)O3)cc1 | . | 0 | -3 | . | . | . | . | .
C=CCS/C(N)=N\N=C\c1c(O)ccc2ccccc12 | 99* | 0 | ? | 12* | -2 | 58 | 12* | 8.7*
Cc1nc(SC(C(N)=O)c2ccccc2)c(C#N)c(C)c1C (stereo not drawn) | 1 | 0 | . | 8.3* | -3 | . | 3 | 2
CNC(=O)C[C@@H]1CC[C@@H]2[C@@H](COc3ccc(NC(=O)NC(C)C)cc3C(=O)N2C)O1 | . | 0 | -1 | . | . | . | . | .
Cn1c(C(=O)Nc2ccccc2)cc2sccc21 | 51* | . | -10 | 9.2* | . | 32 | 8.7* | 7.2*
C[C@H](CO)N1C[C@H](C)[C@@H](CN(C)Cc2ccncc2)Oc2cc(C#CC3CC3)ccc2S1(=O)=O | . | 0 | 4 | . | 3 | . | . | .
Cc1cccc(N2CCN(C(=O)NC3CCCCC3)CC2C)c1 (stereo not drawn) | -2 | 0 | 5 | 2 | 2 | 7 | . | .
CO[C@@H]1CN(C)C(=O)c2cc(NC(=O)Nc3cccc(F)c3)ccc2OC[C@@H](C)N(C(C)=O)C[C@@H]1C | . | 0 | 6 | . | 5 | . | . | .
NC(=O)N/N=C/c1sc(=O)n(-c2ccccc2)c1Cl | -4 | 0 | . | -1 | -6 | 12 | . | .
Cc1ccc(NC(=O)Nc2ccc3c(c2)OCO3)c(OC(F)F)c1 | 38* | 0 | 49* | 8.5* | 1 | 106* | 9.0* | 9.4*
CCOc1ccc(NC(=O)c2ccccc2CO)cc1 | . | . | ? | 4 | . | 45 | . | .
O=C(/C=C\Nc1ccc2c(c1)OCO2)c1cccs1 | 10 | 0 | -61 | 10* | 8 | -14 | 9.8* | 5
CCCS(=O)(=O)NC(=O)C1(C)CCCN(C(=O)c2ccccc2C(F)(F)F)C1 (stereo not drawn) | -3 | 0 | -13 | 8.1* | -3 | . | 2 | 2
COc1ccccc1N(C(=O)CCl)c1cn(C(C)=O)c2ccccc12 | -11 | 0 | 24 | -12 | 5 | -63 | . | .
CCc1cccc(CC)c1NC(=O)CN1C2CCCC1CC(NC(=O)Nc1cccc(OC)c1)C2 (stereo not drawn) | 0 | 43 | . | 11* | 3 | -1 | -1 | 1
C=CCNC(=O)c1c(Br)cnn1-c1ccc(C)cc1 | 17 | 0 | . | 9.2* | 2 | 35 | 11* | 11*
CO[C@@H]1CN(C)C(=O)c2ccc(NC(C)=O)cc2OC[C@@H](C)N(C(=O)CN(C)C)C[C@H]1C | . | . | -2 | . | . | . | . | .
SMILES | Wnt act | FGF22 binding | esBAF inh | SMARCA2 act | MLL AF4-AF9 inh | MITF act | SMARCA2 act conf | GAL4-VP16 Luc
CCN(CC)CCN1C(=O)C(=O)/C(=C(/O)c2cnn(-c3ccccc3)c2C)C1c1ccc(C)o1 (stereo not drawn) | . | . | ? | 12* | . | . | 6 | 3
COc1ccc(/C=C2\COc3ccccc3C2=O)c(OC)c1 | -5 | 0 | 63* | 8.9* | 9 | 37 | 6 | 5.2*
O=C(COC(=O)Cc1ccc(S(=O)(=O)N2CCOCC2)s1)Nc1ccccc1 | 0 | 0 | -1 | 8.1* | -32 | -2 | 2 | 1
Cc1ccc(C(=O)Nc2nnc(-c3ccco3)o2)cc1 | 7 | 0 | . | 2 | -4 | 20 | . | .
CC(C)C(=O)Nc1ccc(C(=O)N/N=C/c2cc(Br)cc(Br)c2O)cc1 | -3 | 0 | . | 11* | 1 | -15 | -2 | -1
O=C(N[C@@H]1CC[C@H](CCNS(=O)(=O)c2ccc(F)cc2)O[C@H]1CO)C1CCOCC1 | . | 0 | -1 | . | 0 | . | . | .
O=C(CSc1n[nH]c(=O)[nH]c1=O)c1ccc([N+](=O)[O-])cc1 | 0 | 0 | . | -4 | 8 | -1 | . | .
CCN1C(=O)/C(=C2/C(=O)N3c4c(cc(OC(C)=O)cc42)C(C)=CC3(C)C)SC1=S | -3 | . | . | 10* | . | 0 | 1 | 0
O=C(/C=C/c1ccc2c(c1)OCCO2)c1ccccc1 | -2 | 0 | . | 17* | 6 | . | 10* | 9.1*
CCNS(=O)(=O)c1ccc(OCCNS(C)(=O)=O)cc1 | -1 | 0 | -1 | 8.1* | -12 | 7 | 0 | 0
COc1ccc(CCn2c(SCCN3CCCCC3)nc3ccccc3c2=O)cc1OC | -1 | 0 | -8 | 13* | 10 | 17 | 2 | 2
Cc1cccc(NC(=S)NNC(=O)c2csc(C)c2)c1 | -2 | 0 | . | 9.2* | 3 | 65 | 8.0* | 7.5*
COc1ccc(CN(CCN2CCOCC2)C(=O)c2cc(F)cc(F)c2)cc1OC | . | . | . | 4 | . | . | . | .
Cn1cccc1/C=N/N1CCN(Cc2ccccc2)CC1 | 0 | 0 | 4 | 16* | 11 | 3 | 1 | 1
CNC[C@H]1OCCCC[C@H](C)Oc2ccc(NS(=O)(=O)c3cccs3)cc2C(=O)N([C@H](C)CO)C[C@@H]1C | . | 0 | -3 | . | -6 | . | . | .
COc1cc(Cl)c(CNC[C@H]2O[C@@H](n3ccc(=O)[nH]c3=O)[C@H](O)[C@@H]2O)c(Cl)c1O | -1 | -1 | -2 | 10* | 0 | 3 | 0 | 1
CCS(=O)(=O)NCC[C@@H]1CC[C@@H](NC(=O)C2CCCC2)[C@@H](CO)O1 | . | 0 | -7 | . | -4 | . | . | .
C[C@H]1CN([C@@H](C)CO)C(=O)c2cc(NS(=O)(=O)c3cn(C)cn3)ccc2O[C@@H]1CN(C)Cc1ccc(Oc2ccccc2)cc1 | . | 0 | 1 | . | 6 | . | . | .
CCOc1ccc(NC(=O)N2CCc3ccccc3C2)cc1 | 5 | 0 | ? | 2 | 1 | 36 | . | .
Cc1ccccc1-c1cn(-c2ccccc2)c(=S)[nH]1 | 0 | 0 | 2 | 0 | 6 | -2 | . | .
